# In PubChem BioAssay (NCATS):
# Inconclusive results are not listed. Where a call stands in place of a potency, no number is given. Calls of active or inactive are those of the source. Calls come from the whole dose curve; as a rule, active = well fitted inhibition curve with a large enough effect; inconclusive = small, poorly fitted or top-dose-only effect; inactive = flat fitted curve, though single readings scatter. Bridge positions count the residues as written; N and C are the ends. Square brackets hold non-standard residues; d marks the D form. Peptide text beside a SMILES is read from it. Orn = NCCC[CH](N)C(=O)O; Mpa = O=C(O)CCS
# Target: Glutathione peroxidase 1 (Homo sapiens) (UniProt P07203)
# Sequence (P07203 whole entry, looked up): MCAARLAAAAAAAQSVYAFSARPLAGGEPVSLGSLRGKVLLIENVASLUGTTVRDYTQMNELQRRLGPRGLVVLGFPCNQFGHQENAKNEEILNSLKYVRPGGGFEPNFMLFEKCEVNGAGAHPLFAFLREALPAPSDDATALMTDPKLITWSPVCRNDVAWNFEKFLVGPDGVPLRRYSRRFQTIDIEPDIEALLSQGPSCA
# Experiment: Primary qHTS Assay for Inhibitors of Recombinant Selenoprotein Glutathione Peroxidase 1 (GPX1) (AID 1845191); note: nearly all actives have a fitted effect of over 65% in size
# Details: recombinant GPX1, GR-coupled NADPH fluorescence, 15 min; series mostly up to 48.8 µM; activity, negative = inhibition: at the top concentration
# Procedure, shortened: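 NADPH consumption tracked by fluorescence at 340/450 nm between t=0 and t=15 min, room temperature. Final mix: 10 nM GPX1, 100 nM glutathione reductase, 1 mM GSH, 0.5 mM NADPH, 0.5 mM cumene hydroperoxide, 0.01% BSA; 30 min compound–enzyme preincubation.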
Structure (SMILES),outcome,"activity, negative = inhibition",Potency
O=C1NC(Nc2ccccc2)=N/C1=C\c1ccc2c(c1)OCO2,inactive,,
Cc1ccc(-c2nc(-c3cc4cccc(OCc5cccc(C)c5)c4oc3=O)no2)cc1,inactive,,
C1CCC[C@H]2CCCN3CC[C@H](CCCCCC[C@@H]4CCCN5CC[C@H](CC1)O[C@H]45)O[C@H]23,,1.08% [at 0.127 µM] (inactive),
O=C(O)CCN(O)C(=O)CCCCCCCCC1CC1,,-5.84% (inactive),
N#Cc1ncccn1,,3.33% (inactive),
CN1C(=O)[C@]23C[C@H]4C(C)(C)[C@]5(CNc6c5ccc5c6OC=CC(C)(C)O5)C[C@@]41CN2CC[C@@]3(C)O,,-27.5% (inactive),
CCOC(=O)[C@H](C)C[C@@H](Cc1ccc(-c2ccccc2)cc1)NC(=O)CCC(=O)O,,-14.5% (inactive),
CCN1CCN(C(c2ccc(C)cc2)c2sc3nc(-c4ccco4)nn3c2O)CC1 (stereo not given),inactive,,
Clc1cccc(N2CCN(c3nc4ccccc4c4nc(-c5cccnc5)nn34)CC2)c1,inactive,,
CN1CCN(C(c2ccc(Cl)cc2Cl)c2sc3nc(-c4ccco4)nn3c2O)CC1 (stereo not given),,-18.3% (inactive),
O=C(NCC(=O)N1CCCCC1)Nc1ccc2nnsc2c1,inactive,,
C/C(=N\N=C(N)N)c1ccc(NC(=O)Nc2ccc(/C(C)=N/N=C(N)N)cc2)cc1,inactive,,
COc1ccc(S(=O)(=O)ON=C2C=C(C)C(=O)C(C)=C2)cc1,inactive,,
O=C(Cn1ncc2c1-c1ccccc1OC2)N1CCN(c2ccccc2)CC1,inactive,,
O=C1COc2c(CCNCCN(C(=O)CCNCCc3ccc(Cl)c(Cl)c3)C3CCCCC3)ccc(O)c2N1,inactive,,
Cc1cc(C)n(CCc2nc3c4ccccc4nc(N4CCN(c5cccc(C)c5C)CC4)n3n2)n1,inactive,,
Cc1cncc(CN2CCC(=C3c4ccc(Cl)cc4CCc4cccnc43)CC2)c1,,0.621% (inactive),
OCCN1CCN(C(c2ccc(Cl)cc2Cl)c2sc3nc(-c4ccco4)nn3c2O)CC1 (stereo not given),,-9.13% (inactive),
O=C(CCc1cc(=O)[nH]o1)N[C@H](C1CCNCC1)C1CC(O)C1 (stereo not given in full),,2.98% (inactive),
CCCCCCCCn1cc(CC(N)=O)c2cc(-c3cccc(C)c3)ccc21,,-4.03% (inactive),

Structure (SMILES),outcome,"activity, negative = inhibition",Potency
C=C1C/C(=C\C=C2/CCC[C@]3(C)[C@@H]([C@H](C)/C=C/C(C)C(C)C)CC[C@@H]23)[C@@H](O)C[C@@H]1O (stereo not given in full),inactive,,
O=C(Cn1c(=O)oc2cc(S(=O)(=O)N3CCCCC3)ccc21)NCc1ccc(Cl)cc1,inactive,,
C=C(C)CNc1ccc(C(C)C(=O)O)cc1 (stereo not given),,-16.7% (inactive),
CCCCC(=O)N(Cc1ccc(-c2ccccc2-c2nn[nH]n2)cc1)[C@H](C(=O)O)C(C)C,,,inactive
CC1CCc2c(sc3nc(-c4cc5ccccc5oc4=O)nc(Cl)c23)C1 (stereo not given),inactive,,
C=C1/C(=C\C=C2/CCC[C@@]3(C)C2CC[C@@H]3[C@H](C)/C=C\[C@@H](O)C2CC2)C[C@@H](O)C[C@@H]1O (stereo not given in full),,-14.6% (inactive),
CC(C)(O)CNc1ncc(-c2ccnc(Nc3ccnc(Cl)c3)n2)c(CC2CC2)n1,inactive,,
N=c1sc2c(n1CC(=O)c1ccc([N+](=O)[O-])cc1)CCCC2,inactive,,
CN(Cc1cccc(N2CCN(C(c3ccccc3)c3ccccc3)CC2)c1)[S+](C)(=O)[O-],,1.17% (inactive),
CCC(=O)O[C@]1(C(=O)COC(C)=O)CC[C@H]2[C@@H]3C[C@H](C)C4=CC(=O)C=C[C@]4(C)[C@H]3[C@@H](O)C[C@@]21C,,-20.6% (inactive),
CC(C)C(=O)SCCCCCCC(=O)Nc1nc(-c2ccccc2)cs1,,-1.07% (inactive),
CN(C)c1ccc(C(=O)NCCCCCC(=O)NO)cc1,inactive,,
O=C1NC(=O)/C(=C/c2ccc3c(c2)OCO3)S1,,-14% (inactive),
O=C1Cc2ccccc2N1,,-9.52% (inactive),
CCOc1ccc(CC2NC(=O)CCSSCC(C(=O)N3CCCC3C(=O)NC(CCCN)C(=O)NCC(N)=O)NC(=O)C(CC(N)=O)NC(=O)C(C(C)O)NC(=O)C(C(C)CC)NC2=O)cc1 (stereo not given) ([Mpa]Y(Et)ITNCP[Orn]G-NH2; disulfide 1-6; configuration not given here),,-24.3% (inactive),
CS(=O)(=O)n1cc2c(n1)CN([C@H]1CO[C@H](c3cc(F)ccc3F)[C@@H](N)C1)C2,,-20.6% (inactive),
COc1ccc(C[C@H](NC(=O)[C@H](C)NC(=O)CN2CCOCC2)C(=O)N[C@@H](Cc2ccccc2)C(=O)[C@@]2(C)CO2)cc1,inactive,,
CCn1c(-c2nc3cc(C(=O)N4CCC[C@@H](N)C4)cc(OC)c3n2C)cc2ccccc21,inactive,,
Cc1cc(Nc2cccc(C(F)(F)F)c2)nc2ccc(NC(=O)c3ccc(=O)[nH]c3)cc12,inactive,,
CC(NC(=O)c1ccccc1N=Cc1c(O)ccc2ccccc12)c1ccccc1 (stereo not given),,,inactive
